Cruzain inh noDet: blocks cruzain activity in detergent-free assay; P25779; purified cruzain, Z-FR-AMC fluorescence, no detergent; Potency, µM, inactives show max response, negative = inhibition, hits mostly inhibitors; actives 2.3% (n = 200,000);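 further: plate controls were enzyme without inhibitor for no effect and buffer without enzyme for full effect; nearly all actives have a fitted effect of over 40% in size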
Target sequence (P25779 123-467 limits assumed): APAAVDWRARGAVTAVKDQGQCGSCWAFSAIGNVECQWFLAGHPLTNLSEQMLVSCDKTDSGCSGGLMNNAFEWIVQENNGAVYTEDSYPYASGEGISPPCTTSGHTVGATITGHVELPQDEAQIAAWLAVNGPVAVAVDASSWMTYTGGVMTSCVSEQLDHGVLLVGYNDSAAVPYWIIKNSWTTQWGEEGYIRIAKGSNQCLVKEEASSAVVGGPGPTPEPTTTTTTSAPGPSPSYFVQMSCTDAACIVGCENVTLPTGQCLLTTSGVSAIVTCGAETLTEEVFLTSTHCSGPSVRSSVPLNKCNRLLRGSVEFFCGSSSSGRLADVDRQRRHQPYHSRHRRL
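Purified cruzain at 1.5 nM, pre-incubated 15 min with compound at room temperature in 100 mM sodium acetate pH 5.5, 5 mM DTT, 0.00005% Triton X-100. Reaction started with 2 uM Z-FR-AMC; AMC fluorescence increase over 60 s gives rate.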
Cruzain Triton: cruzain (T. cruzi) inhibition with detergent. P25779. purified cruzain, Z-FR-AMC fluorescence, 0.01% Triton. Potency, µM, inactives show max response, negative = inhibition, actives largely listed as inhibitors. actives 0.43% (n = 200,000);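 further: plate controls were neutral wells for no effect and buffer without enzyme for full effect; nearly all actives have a fitted effect of over 40% in size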
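Steps: dispense cruzain (1.5 nM final) in acetate buffer pH 5.5 with DTT and 0.01% Triton X-100; pin-transfer compounds; incubate 15 min RT; add Z-FR-AMC (2 uM final); read fluorescence every 30 s, using the 60 s intensity change.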
Numbers without * were called inactive; ? = inconclusive. Sampled rows, rich in hits. Any-hit rate of the full collection: about 2.4%. The call rests on the fitted dose curve; in most records, active means well fitted curve in the direction sought with a large enough effect; inconclusive means small, poorly fitted or top-dose-only effect, or another doubt; inactive means no such curve, though single readings can be large; an effect the other way counts as inactive or inconclusive. Potency means the concentration at half of the fitted maximal effect.

SMILES	Cruzain inh noDet	Cruzain Triton
Cc1ccc(CNc2nc(N)c([N+](=O)[O-])c(Nc3cccc(F)c3)n2)cc1	20µM*	-1%
O=[N+]([O-])c1cccc(/C([O-])=C(/C(=S)Nc2ccccc2)[n+]2ccccc2)c1	25µM*	-22%
COc1ccc(CNC(=O)c2ccc3c(c2)N(Cc2ccccc2)C(=O)c2ccccc2S3(=O)=O)cc1	?	1%
O=C(Nc1ccccc1N1CCCCC1)c1ccc(-c2cccc(Cl)c2)o1	-3%	-2%
CC(C)CC(c1nnnn1CC1CCCO1)N1CCN(c2cccc(Cl)c2)CC1 (configuration not stated)	?	-6%
Ic1ccc2c(c1)N(c1ccccc1)c1cc(Nc3ccc4nc5ccc(I)cc5[n+](-c5ccccc5)c4c3)ccc1N2	3.2µM*	-2%
Cc1ccc(OCC(=O)Nc2ccc(S(=O)(=O)N(Cc3ccccc3)c3ccccc3)cc2)cc1	7.9µM*	2%
CCOc1ccccc1NC(=O)C1CCN(c2ccc(S(=O)(=O)N3CCCC3)cc2)CC1	-25%	3%
CCCNc1oc(-c2cccc3ccccc23)nc1C#N	3.2µM*	?
COc1ccc(-n2c(C)cc(C(=O)COC(=O)c3cc(NC(=O)c4cccs4)c(OC)c(OC)c3)c2C)cc1	?	1%
Cc1ccc2onc(CC(=O)N3CCN(c4ccccc4F)CC3)c2c1	?	-7%
CCN1CCN(c2ccc(S(=O)(=O)N(CC)CC)cc2[N+](=O)[O-])CC1	-7%	-1%
CCOc1ccc(CNC(=O)C2CCCN(S(=O)(=O)N(C)c3ccc(F)cc3)C2)cc1OC (configuration not stated)	?	3%
CC(=O)SC1CC2=CC(=O)CC[C@]2(C)C2CC[C@@]3(C)[C@@H](CC[C@@]34CCC(=O)O4)C12 (some centres not stated)	18%	2%
COc1ccc(S(=O)(=O)N2CCOC2CNC(=O)C(=O)NCCc2c[nH]c3ccccc23)cc1 (configuration not stated)	?	-4%
CCNC(=S)N/N=C/c1cn(Cc2ccccc2F)c2ccccc12	?	-2%
CC[C@@H]1C(c2cccc(Cl)c2)=NN(c2ccccc2)[C@H]1C(=O)N1CCOC1=O	-30%	-1%
O=C(CC1SC(=NCCc2ccccc2)N(/N=C/c2cccs2)C1=O)Nc1ccc(Cl)cc1 (configuration not stated)	13µM*	-6%
COCCN(CCOC)S(=O)(=O)c1ccc(C(=O)Nc2sc3c(c2C(N)=O)CCCC3)cc1	9%	-4%
COc1ccc2c(c1)Cc1sc(NC(=O)c3cccc(Cl)c3)nc1-2	9%	0%
COc1ccc(NC(=O)COC(C)=O)cc1Cl	0%	0%
Cc1cccc(C)c1NC1=NC2(CCCCC2)N=C(N)N1	4%	2%
COP(=O)(OC)c1nc(-c2cccc3ccccc23)oc1N1CCOCC1	15%	-17%
O=C1OC2(c3cc(Br)c(O)c(Br)c3Oc3c2cc(Br)c(O)c3Br)c2c(Cl)c(Cl)c(Cl)c(Cl)c21	?	16µM*
O=C1OC(c2ccc(O)c(-c3ccccc3)c2)(c2ccc(O)c(-c3ccccc3)c2)c2c(Cl)c(Cl)c(Cl)c(Cl)c21	-1%	1%
SMILES	Cruzain inh noDet	Cruzain Triton
CN1CCN(S(=O)(=O)c2cccc(C(=O)Nc3sc4c(c3C(N)=O)CCCC4)c2)CC1	13µM*	?
COc1ccc(N/C(N)=N/c2nc(CSc3ccc(Cl)cc3)cc(=O)[nH]2)cc1	-18%	-5%
Cc1cs/c(=N\N=C\c2cccc([N+](=O)[O-])c2)n1Cc1ccco1	3%	-8%
O=C(Cc1ccc(S(=O)(=O)N2CCCCC2)s1)Nc1ccc(F)c(F)c1	1%	-9%
COCCOC(=O)c1c(N)n(Cc2ccco2)c2nc3ccccc3nc12	0%	-5%
COc1ccc2oc(=O)c(-c3csc(Nc4cccc(O)c4)n3)cc2c1	25µM*	-12%
CCOC(=O)Nc1ccc2c(c1)nc(CN1CCN(C(C)=O)CC1)n2C	-6%	2%
O=C(CNC(=O)c1ccco1)OCN1C(=O)c2ccccc2C1=O	?	20µM*
Cc1cccc(N(C)C(=S)Oc2ccc3ccccc3c2)c1	-11%	-6%
Cc1cc(/C=C(\C#N)C(=O)Nc2ccc(Cl)cc2)c(C)n1-c1ccc(N2CCOCC2)c([N+](=O)[O-])c1	7.9µM*	-6%
O=C(OCC1CCCO1)c1ccc2c(c1)N(Cc1ccccc1Cl)C(=O)c1ccccc1S2(=O)=O (configuration not stated)	-29%	1%
COc1ccc(C2=Nn3c(nnc3-c3ccccc3)SC2)cc1OC	-2%	7%
O=c1[nH]c(SCc2ccccc2Cl)nc2c1cnn2-c1ccccc1	16µM*	-3%
O=C(c1cccs1)c1cn(Cc2ccccc2Cl)c2ccccc12	-22%	3%
CC1=Nc2cc(C(=O)NC3CCCCC3)ccc2Sc2ccc(Cl)cc21	25µM*	-5%
C=CCSc1nnc(NC(=O)CSc2nc3ccccc3o2)s1	16µM*	8%

Bioassay records deposited in PubChem by National Center for Advancing Translational Sciences (NCATS).
